We go through 29 molecules from PubChem BioAssay (Tox21).

Test [1] is described as follows: qHTS assay to identify small molecule agonists of the sonic hedgehog signaling (Shh) pathway (AID 1259368). Further: nearly all actives have a fitted effect of over 15% in size. Further: potency means the concentration at half of the fitted maximal effect. Put shortly: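 Steps: seed 3T3 Gli1-Luc cells, incubate 4 hr at 37 C, pin-transfer compounds in DMSO alongside a positive control, incubate 24 hr, add luciferase detection reagent, wait 30 min at room temperature, read luminescence.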
(qHTS replaces the single test concentration by a dilution series.)

Test [2] is described as follows: qHTS assay to identify small molecule antagonists of the sonic hedgehog signaling (Shh) pathway (AID 1259369). Further: nearly all actives have a fitted effect of over 45% in size. Further: potency means the concentration at half of the fitted maximal effect. Put shortly: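 Inhibition of Shh signalling is measured as reduced Gli1-response-element firefly luciferase output in an NIH/3T3-derived stable reporter clone stimulated with conditioned medium for 24hr.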
For test [3], the target named is Estrogen receptor beta (Homo sapiens) (UniProt Q92731). Put plainly: qHTS assay to identify small molecule agonists of the estrogen receptor beta (ER-beta) signaling pathway (AID 1259377; active means well fitted activation curve with a large enough effect in the signal ratio in the repeat runs, not every such curve was filed as active; the % refers to the signal ratio). An outline of the steps:
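Ratiometric beta-lactamase FRET read-out came after 2 h substrate loading at room temperature. It followed 16 h compound treatment at 37C of GripTite HEK293T cells carrying a UAS-bla reporter, plated in 2% charcoal-stripped FBS medium.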

Test [4] shares this target. Nature of the test: qHTS assay to identify small molecule antagonists of the estrogen receptor beta (ER-beta) signaling pathway (AID 1259378; active means well fitted inhibition curve with a large enough effect in the signal ratio in the repeat runs, not every such curve was filed as active; the % refers to the signal ratio; further: potency means the concentration at half of the fitted maximal effect). Put shortly:
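Antagonist mode: compounds added to beta-lactamase reporter HEK293T ER-beta-UAS cells stimulated with E2 (1nM final), 16 hr at 37C. LiveBLAzer B/G FRET substrate, 2 hours room temperature, fluorescence read-out.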

Test [5] in a line: qHTS assay to identify small molecule agonists of the androgen receptor (AR) signaling pathway in the presence of an antagonist - cell viability counter screen (AID 1259379; active means well fitted curve in the direction sought with a large enough effect in the repeat runs; an effect the other way counts as inactive or inconclusive;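 further: MDA-kb2 human breast cancer cells carrying an MMTV luciferase reporter; series mostly up to about 92 µM; nearly all actives have a fitted effect of over 25% in size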). Put shortly: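 Fluorescence from CellTiter-Fluor, added after 15 hr and read 1 hr later, gave cell viability. Cells were MDA-kb2 exposed to compounds (15 concentrations) in the presence of 3.0uM nilutamide at 37C, 0% CO2.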

The nature of test [6]: qHTS assay to identify small molecule agonists of the estrogen receptor beta (ER-beta) signaling pathway - cell viability counter screen (AID 1259380; active means well fitted curve in the direction sought with a large enough effect in the repeat runs; an effect the other way counts as inactive or inconclusive; further: nearly all actives have a fitted effect of over 30% in size; further: potency means the concentration at half of the fitted maximal effect). An outline of the steps:
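Same-well viability counter screen. Cells: ER-beta-UAS-bla HEK293T, plated 6 hr before compound, in 2% charcoal-stripped FBS. Compound exposure 16 hr, 37C; viability by CellTiter-Glo luminescence after 30 min at room temperature.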

The nature of test [7]: qHTS assay to identify small molecule antagonists of the estrogen receptor beta (ER-beta) signaling pathway - cell viability counter screen (AID 1259382; active means well fitted curve in the direction sought with a large enough effect in the repeat runs; an effect the other way counts as inactive or inconclusive;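 further: HEK293T cells carrying ER-beta-UAS-bla reporter stimulated with estradiol; series mostly up to about 92 µM; nearly all actives have a fitted effect of over 55% in size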). An outline of the steps: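 Following a 6 hr plating period, HEK293T cells carrying a UAS-driven beta-lactamase reporter under ER-beta control received compounds and 1nM E2 (final). After 16 hr at 37C and 2 hr substrate loading, CellTiter-Glo luminescence indicated viability.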

Test [8] concerns the target Estrogen receptor (Homo sapiens) (UniProt P03372). Nature of the test: qHTS assay to identify small molecule agonists of the estrogen receptor alpha (ER-alpha) signaling pathway in the presence of an antagonist (AID 1259383). Further: top concentration of the series differs between compounds; nearly all actives have a fitted effect of over 15% in size. Put shortly: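 Cells are hormone-deprived for 5 days (charcoal-stripped FBS, no phenol red), plated for 24hr, spiked with 10.0nM ICI-182,780, then dosed at 15 concentrations. After 22hr at 37C, ONE-Glo luminescence reports ERE-luciferase activity.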

A short description of test [9]: qHTS assay to identify small molecule agonists or antagonists of the thyroid stimulating hormone receptor (TSHR) signaling pathway - wild type cell line counter screen (AID 1259384). Put shortly:
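Counter screen in untransfected Hek293: compounds (15-point titration, triplicate) plus phosphodiesterase inhibitor Ro20-1724 added after 18 h plating; 30 min RT. Intracellular cAMP via competitive d2/cryptate immunoassay, 1 h incubation.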

Test [10] addresses Androgen receptor (Homo sapiens) (UniProt P10275). Put plainly: qHTS assay to identify small molecule agonists of the androgen receptor (AR) signaling pathway in the presence of an antagonist (AID 1259381). Further: nearly all actives have a fitted effect of over 15% in size. Put shortly: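 Cells are MDA-kb2 (human breast carcinoma, MMTV-luc, AR/GR responsive). Nilutamide is present at 3.0uM final throughout; compounds are added at 15 concentrations and incubated 16hr at 37C before ONE-Glo luminescence detection.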

Structures are written as SMILES. Several values for one entry are separate records, joined by “and”; a condition that tells them apart may be missing. Equal values may be shown once. Records with an inconclusive call do not appear. Where a structure was tested more than once in an assay, its records may differ in their call. Activity calls are given as the source filed them. Unless noted, the call rests on the fitted dose curve.

Chain of Estrogen receptor beta (Homo sapiens) (Q92731 whole entry, looked up): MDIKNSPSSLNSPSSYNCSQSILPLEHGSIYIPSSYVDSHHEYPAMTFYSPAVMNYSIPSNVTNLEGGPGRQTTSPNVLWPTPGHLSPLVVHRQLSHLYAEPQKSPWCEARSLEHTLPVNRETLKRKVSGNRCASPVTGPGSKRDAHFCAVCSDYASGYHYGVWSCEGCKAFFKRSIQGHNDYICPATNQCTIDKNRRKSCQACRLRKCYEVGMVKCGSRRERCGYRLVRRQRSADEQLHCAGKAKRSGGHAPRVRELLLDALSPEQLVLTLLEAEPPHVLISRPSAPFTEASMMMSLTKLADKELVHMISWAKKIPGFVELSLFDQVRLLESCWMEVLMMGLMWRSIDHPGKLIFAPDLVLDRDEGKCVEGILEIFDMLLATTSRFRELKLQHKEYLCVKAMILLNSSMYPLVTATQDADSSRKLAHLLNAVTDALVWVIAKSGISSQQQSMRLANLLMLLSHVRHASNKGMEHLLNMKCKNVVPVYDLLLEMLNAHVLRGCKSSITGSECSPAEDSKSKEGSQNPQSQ
Chain of Androgen receptor (Homo sapiens) (P10275 whole entry, looked up): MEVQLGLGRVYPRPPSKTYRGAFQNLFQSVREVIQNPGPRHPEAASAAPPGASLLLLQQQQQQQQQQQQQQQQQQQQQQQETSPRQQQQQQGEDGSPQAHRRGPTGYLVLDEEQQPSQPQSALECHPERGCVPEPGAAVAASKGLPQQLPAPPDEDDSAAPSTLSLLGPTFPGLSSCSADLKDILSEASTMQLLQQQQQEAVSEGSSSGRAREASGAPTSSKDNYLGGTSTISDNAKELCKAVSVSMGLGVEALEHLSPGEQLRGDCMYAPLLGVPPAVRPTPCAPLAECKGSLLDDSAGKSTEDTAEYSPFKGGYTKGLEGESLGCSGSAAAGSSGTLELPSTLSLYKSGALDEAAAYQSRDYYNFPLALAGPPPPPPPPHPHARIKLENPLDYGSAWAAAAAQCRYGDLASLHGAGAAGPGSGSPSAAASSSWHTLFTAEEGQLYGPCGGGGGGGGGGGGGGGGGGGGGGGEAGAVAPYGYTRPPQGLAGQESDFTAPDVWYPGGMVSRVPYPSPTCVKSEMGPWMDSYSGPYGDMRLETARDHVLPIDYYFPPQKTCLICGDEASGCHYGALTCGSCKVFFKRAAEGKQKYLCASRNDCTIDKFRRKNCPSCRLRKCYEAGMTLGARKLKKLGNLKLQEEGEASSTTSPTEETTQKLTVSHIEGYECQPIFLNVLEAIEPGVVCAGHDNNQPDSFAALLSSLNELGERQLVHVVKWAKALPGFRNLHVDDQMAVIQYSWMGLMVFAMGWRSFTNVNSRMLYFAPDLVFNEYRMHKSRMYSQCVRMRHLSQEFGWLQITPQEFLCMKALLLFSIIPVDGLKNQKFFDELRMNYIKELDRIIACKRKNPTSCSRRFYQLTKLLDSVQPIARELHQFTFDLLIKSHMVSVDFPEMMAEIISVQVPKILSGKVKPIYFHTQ
Chain of Estrogen receptor (Homo sapiens) (P03372 whole entry, looked up): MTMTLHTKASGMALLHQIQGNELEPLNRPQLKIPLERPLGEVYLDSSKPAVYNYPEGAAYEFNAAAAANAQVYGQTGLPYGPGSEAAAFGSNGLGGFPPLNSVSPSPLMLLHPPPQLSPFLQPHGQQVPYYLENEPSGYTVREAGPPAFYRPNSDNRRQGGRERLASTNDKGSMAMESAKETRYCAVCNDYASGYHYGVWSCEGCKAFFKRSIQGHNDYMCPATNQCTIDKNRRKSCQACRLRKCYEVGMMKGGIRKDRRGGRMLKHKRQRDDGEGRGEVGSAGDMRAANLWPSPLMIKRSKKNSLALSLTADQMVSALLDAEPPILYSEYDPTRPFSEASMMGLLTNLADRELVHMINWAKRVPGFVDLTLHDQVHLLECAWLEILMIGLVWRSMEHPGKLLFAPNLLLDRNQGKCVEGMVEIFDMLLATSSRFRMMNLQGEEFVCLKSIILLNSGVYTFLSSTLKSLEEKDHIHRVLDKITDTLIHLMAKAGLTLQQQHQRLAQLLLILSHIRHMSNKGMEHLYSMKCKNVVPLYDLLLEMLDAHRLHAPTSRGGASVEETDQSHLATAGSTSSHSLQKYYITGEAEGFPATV

For `ClCC(Br)CBr` (stereo unspecified), the Potency result in test [1], in [2], in [3], in test [4], in [5] and in test [6] was “inactive” in each case. Further, the Potency result in test [7] and in test [8] was “inactive” each time. Besides, the molecule was classed as inactive in [9].

With `O=C(NCc1cccnc1)Nc1ccc([N+](=O)[O-])cc1`, the Potency result in [1], in test [2], in test [3], in test [4], in test [5] and in test [7] was “inactive” in each case. The Potency entry in [8] was “inactive”.

For the molecule `ClCc1ccccc1`, the Potency entry in [1], in test [2], in test [3], in test [4], in test [5] and in [7] was “inactive” in each case. In test [8], the Potency result is “inactive”. Besides, in test [9], the call was inactive.

With `CCCCC(O)(Cn1cncn1)c1ccc(Cl)cc1Cl` (stereo unspecified), the Potency result in test [1], in test [3], in [10] and in test [8] was “inactive” in each case. Besides, the Potency was 19.3 µM (active) in [2], 48.5 µM (active) in test [4] and 68.5 µM (active) in [6]. In [9], the outcome was inactive.

Regarding `Nc1nc(N)nc(N)n1`, the Potency result in test [1], in test [2], in test [3], in [4], in test [5] and in test [6] was “inactive” throughout. Further, in test [7], the Potency entry was “inactive”. In addition, the molecule was classed as inactive in test [9].

For `CCCCOC(=O)c1ccccc1C(=O)OCc1ccccc1`, the Potency result in [1], in test [3], in test [5] and in test [7] was “inactive” each time. The Potency result is “inactive and 19.3 µM (active)” in [2]; 6.1 µM (active) and 9.15 µM (active) in test [4].

As to `ClCCCCBr`, the Potency entry in [1], in [2], in test [3], in test [4], in test [5] and in test [6] was “inactive” in each case. Further, in [7], the Potency entry was “inactive”. The outcome in [9] was inactive.

As for `CC1(C)[C@H](C=C(Cl)Cl)[C@@H]1C(=O)O[C@@H](C#N)c1cccc(Oc2ccccc2)c1`, the Potency result in [1], in [2], in [3], in test [4], in test [5] and in test [6] was “inactive” in each case. Also, the Potency result in test [7] and in test [8] was “inactive” in each case. For the same molecule, in [9], the outcome was inactive.

`C=CCC1([C@H](C)CCC)C(=O)NC(=O)NC1=O`: the Potency result in test [1], in [2], in test [3], in test [4], in test [5] and in test [6] was “inactive” throughout. Moreover, the Potency result in [7] and in [8] was “inactive” in each case. Further, in test [9], the result was inactive.

Take `CCOP(=O)(OCC)Oc1ccc([N+](=O)[O-])cc1`: the Potency result in test [1], in [2], in [3], in [4], in [5] and in [6] was “inactive” each time. For the same molecule, in [7], the Potency entry is “inactive”. In addition, in test [9], the molecule was classed as inactive.

Take `c1ccc(CN2CCNCC2)cc1`: the Potency result in test [1], in [2], in test [3], in test [4], in [5] and in [6] was “inactive” each time. Further, in [7], the Potency entry was “inactive”. Besides, in test [9], the molecule was called inactive.

On to `O=[N+]([O-])c1ccccc1CCl`, for which the Potency result in test [1], in [2], in test [3], in test [4], in test [6] and in test [7] was “inactive” each time. The Potency entry in [8] is “inactive”.

As to `C=CC(=O)OC`, the Potency entry in test [1], in test [2], in test [3], in test [4], in test [5] and in [6] was “inactive” throughout. The Potency entry in test [7] was “inactive”. Also, in [9], the call was inactive.

As to `CCOC(=O)CBr`, the Potency entry in test [1], in [2], in test [3], in test [4], in test [5] and in test [6] was “inactive” each time. Moreover, in test [7], the Potency entry was “inactive”. For the same molecule, in test [9], the molecule was called inactive.

As to `N#C/C(N)=C(/N)C#N`, the Potency entry in [1], in test [2], in [3], in [4], in test [5] and in test [6] was “inactive” in each case. Moreover, the Potency entry in test [7] and in test [8] was “inactive” each time. Also, the molecule was classed as inactive in test [9].

As for `CC1C(=O)C[C@]2(C(C)C)C[C@H]12` (stereo partly specified), the Potency entry in [1], in test [2], in [3], in test [4], in test [5] and in [6] was “inactive” throughout. Moreover, the Potency entry in test [7] was “inactive”. Also, the outcome in test [9] was inactive.

With `CCCCCCCCOC(=O)c1ccc(C(=O)OCCCCCCCC)c(C(=O)OCCCCCCCC)c1`, the Potency entry in test [1], in test [2], in [3], in test [4], in test [5] and in test [7] was “inactive” each time. Further, the result in test [9] was inactive.

As to `CC/C(=N\OC/C=C/Cl)C1=C(O)CC(C2CCOCC2)CC1=O` (stereo unspecified), the Potency entry in [1], in [2], in test [3], in test [4], in test [5] and in test [6] was “inactive” throughout. Also, the Potency entry in test [7] was “inactive”. The call in test [9] was inactive.

Regarding `Clc1ccc(C2(Cn3cncn3)CC(Br)CO2)c(Cl)c1` (stereo unspecified), the Potency result in test [1], in [2], in test [3], in test [5], in test [6] and in test [7] was “inactive” each time. For the same molecule, the Potency result in test [8] is “inactive”. The outcome in test [9] was inactive.

On to `CCCCC(CC)COP(=O)(Oc1ccccc1)Oc1ccccc1` (stereo unspecified), for which the Potency entry in [1], in test [2], in test [3], in test [10], in test [7] and in [8] was “inactive” in each case. The molecule was called inactive in test [9].

Turning to `CCCCc1c(C)nc(NCC)nc1OS(=O)(=O)N(C)C`, the Potency entry in [1], in test [3], in test [6], in [7] and in [8] was “inactive” in each case. Moreover, the Potency in test [2] is 61.1 µM (active). Besides, the call in test [9] was inactive.

`CCC(Br)(CC)C(=O)NC(N)=O`: the Potency entry in test [1], in test [2], in test [3], in [4], in [6] and in test [7] was “inactive” in each case. Further, in test [9], the call was inactive.

In the case of `CN(C)c1ccc(N(C)C)cc1`, the Potency in test [1] is 24.4 µM (active). For the same molecule, the Potency result in [2], in test [3], in test [5] and in test [8] was “inactive” in each case.

In the case of `S=C=NCc1ccccc1`, the Potency entry in test [1], in test [2], in test [3], in test [10] and in [7] was “inactive” each time. Moreover, in test [4], the Potency is 49.1 µM (active). Besides, in test [9], the outcome was inactive.

Turning to `NS(=O)(=O)C(F)(F)C(F)(F)C(F)(F)C(F)(F)C(F)(F)C(F)(F)C(F)(F)C(F)(F)F`, the Potency result in test [1], in test [2], in test [3], in [5], in test [10] and in test [8] was “inactive” throughout. Further, the Potency in test [6] was 68.6 µM (active). The molecule was classed as inactive in [9].

With `CC1Sc2c(C(=O)O)c(=O)c3cc(F)c(N4CCNCC4)cc3n21` (stereo unspecified), the Potency entry in [1], in test [2], in test [3], in test [5], in test [6] and in test [10] was “inactive” in each case. Further, the Potency result in [7] and in test [8] was “inactive” in each case.

Regarding `COP(=S)(OC)Oc1cc(Cl)c(I)cc1Cl`, the Potency result in test [1], in [3], in test [5], in [10] and in [7] was “inactive” in each case. The Potency in test [2] is 38.6 µM (active). The molecule was classed as inactive in [9].

Consider `C#CCOC(C(=O)OCCN(C)C)(c1ccccc1)c1ccccc1`, for which the Potency result in [1], in test [2], in [3], in [4], in test [6] and in test [7] was “inactive” in each case. Also, in [9], the molecule was called inactive.

For the molecule `O=Cc1ccc2c(c1)OCO2`, the Potency result in [1], in [2], in [3], in test [4], in test [6] and in test [7] was “inactive” each time. Moreover, the outcome in test [9] was inactive.
